High-throughput results deposited in PubChem BioAssay by National Center for Advancing Translational Sciences (NCATS).
This is a sample that favours compounds with a hit; in the whole collection about 9.9% have one here.
HPGD block: blocks human HPGD enzyme activity. 4.3% of 150,000 active. Potency, µM, without a hit: at the highest dose activity change, negative = inhibition, actives largely listed as inhibitors. P15428. purified HPGD, NADH fluorescence kinetic, PGE2 substrate
Target sequence (P15428 whole entry, looked up): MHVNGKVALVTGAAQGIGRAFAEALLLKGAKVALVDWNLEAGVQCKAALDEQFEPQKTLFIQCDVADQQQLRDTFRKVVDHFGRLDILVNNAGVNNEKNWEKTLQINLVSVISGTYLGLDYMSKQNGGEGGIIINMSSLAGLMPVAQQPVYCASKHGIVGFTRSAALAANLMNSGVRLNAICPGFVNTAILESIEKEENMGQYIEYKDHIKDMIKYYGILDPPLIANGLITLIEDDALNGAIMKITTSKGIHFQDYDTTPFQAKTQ
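20 nM HPGD preincubated 15 min at room temperature with compound in 50 mM Tris-HCl pH 8, 0.01% Tween 20. Started with 1 mM NAD+ and 30 uM prostaglandin E2; NADH fluorescence (360/450 nm) read 5 times over 30-s intervals, last minus first.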
Tau fibril ThT: tau fibrillization inhibition (ThT binding); Potency, µM (highest dose often 57.4 µM), for inactives: at the highest dose activity, negative = inhibition, hits mostly inhibitors; recombinant tau K18 P301L, heparin-induced fibrillization, ThT fluorescence; 2.1% of 270,000 active; active means well fitted curve in the direction sought with a large enough effect; inconclusive means small, poorly fitted or top-dose-only effect, or another doubt; inactive means no such curve, though single readings can be large; an effect the other way counts as inactive or inconclusive; further: nearly all actives have a fitted effect of over 55% in size
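Recombinant human tau K18 fragment […] carrying P301L, 15 uM unlabeled plus 0.24 uM Alexa 594-labeled, was fibrillized with 20 uM heparin in 100 mM sodium acetate pH 7 for 6 hr at 37 C; 30 uM ThT fluorescence read after 1 hr.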
Tau fluor counter: counter-screen for tau fibril formation inhibitors; tau K18 P301L (four-repeat tau fragment) Alexa594 fluorescence, heparin fibrillization; Potency, µM (doses to about 57.7 µM), without a hit: top-dose activity change, negative = decrease; 0.93% of 280,000 active; AID 1463; active means well fitted curve in the direction sought with a large enough effect; inconclusive means small, poorly fitted or top-dose-only effect, or another doubt; inactive means no such curve, though single readings can be large; an effect the other way counts as inactive or inconclusive; further: nearly all actives have a fitted effect of over 55% in size
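Human K18 P301L tau (15 uM unlabeled plus 0.24 uM Alexa 594-labeled, final) in 100 mM sodium acetate pH 7 was mixed with compound and 20 uM heparin and incubated 6 hr at 37 C.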
KDM4E inh: blocks human JMJD2E demethylase activity. 1.6% of 230,000 active. B2RXH2. Potency, µM (top dose mostly 57.1 µM), for inactives: at the top dose activity change, negative = inhibition, usual class: inhibitors. JMJD2E catalytic domain, FDH-coupled NADH fluorescence (FDH is formaldehyde dehydrogenase);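 further: 0% = wells with enzyme and -100% = buffer wells without enzyme; nearly all actives have a fitted effect of over 50% in size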
Tau FP inhib: tau fibrillization inhibition (FP). P10636. K18 P301L tau heparin fibrillization, Alexa594 FP, 6 h. Potency, µM (series often up to 57.7 µM), without a hit: at the highest dose activity, negative = inhibition, hits mostly inhibitors. 0.39% of 280,000 active. AID 1468; active means well fitted curve in the direction sought with a large enough effect; inconclusive means small, poorly fitted or top-dose-only effect, or another doubt; inactive means no such curve, though single readings can be large; an effect the other way counts as inactive or inconclusive; further: nearly all actives have a fitted effect of over 55% in size
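FP of Alexa 594-tau after heparin (20 uM) induction. Substrate: human K18 P301L, 15 uM unlabeled, 0.24 uM labeled. Buffer 100 mM sodium acetate pH 7. 6 hr, 37 C.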
ALDH1A1 block: blocks purified human ALDH1A1 activity; Purified ALDH1A1, NADH fluorescence, propionaldehyde substrate; P00352; 7.3% of 220,000 active; Potency, µM (highest dose often 75.3 µM), without a hit: top-dose activity, negative = inhibition, most hits filed as inhibitors;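 further: plate controls were no enzyme wells and a reference inhibitor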
Target sequence (P00352 whole entry, looked up): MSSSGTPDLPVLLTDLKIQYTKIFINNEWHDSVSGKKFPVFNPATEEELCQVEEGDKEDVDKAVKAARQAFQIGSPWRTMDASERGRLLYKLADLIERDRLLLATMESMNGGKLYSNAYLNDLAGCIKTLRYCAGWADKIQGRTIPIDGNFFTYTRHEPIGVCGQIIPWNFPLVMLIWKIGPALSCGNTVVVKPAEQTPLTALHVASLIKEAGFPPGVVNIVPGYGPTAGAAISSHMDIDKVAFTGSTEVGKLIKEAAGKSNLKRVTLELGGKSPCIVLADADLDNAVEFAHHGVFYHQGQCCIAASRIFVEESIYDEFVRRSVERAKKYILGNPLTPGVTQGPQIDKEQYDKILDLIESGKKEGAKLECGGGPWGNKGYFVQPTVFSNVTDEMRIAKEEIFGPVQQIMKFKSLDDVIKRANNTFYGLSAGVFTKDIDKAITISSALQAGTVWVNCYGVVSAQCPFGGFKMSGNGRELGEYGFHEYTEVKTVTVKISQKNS
Starred values were filed as active, the others as inactive; ? = inconclusive; · = not tested or not shown; [ ] = another dose, or the depositor's remark. Unless noted, the call rests on the fitted dose curve; in most records, active means well fitted inhibition curve with a large enough effect (not every such curve was filed as active); inconclusive means small, poorly fitted or top-dose-only effect, or another doubt; inactive means no such curve, though single readings can be large or run the other way. Unless noted, on the % scale 0 is the no-effect control and ±100 the full control effect; potency means the concentration at half of the fitted maximal effect.

SMILES	HPGD block	Tau fibril ThT	Tau fluor counter	KDM4E inh	Tau FP inhib	ALDH1A1 block
Cc1ccc(/C=N/Nc2nncc(-c3ccccc3)n2)o1	·	?	-14.4%	-5.0%	-2.6%	9.9%
CC1Cc2ccccc2N1C(=O)CN1CCC(n2nnc3cc(C(F)(F)F)ccc32)CC1 (stereo not given)	?	-2.6%	-2.8%	-8.6%	-0.1%	11.2µM*
CCN(CC)c1ccc(NC(=O)Nc2cccc(C(C)=O)c2)cc1	-22.4%	?	17.8µM*[quencher]	3.0%	13.3%	?
COCCNC(=O)c1noc2c1CCc1cc(OC)ccc1-2	25.1µM*	-5.0%	2.7%	-8.3%	3.1%	-1.5%
O=C(NCc1cccs1)c1cccc(Nc2nc3ccc(Br)cc3[nH]2)c1	-25.4%	?	7.94µM*[quencher]	-23.5%	?	-8.8%
FC(F)(F)c1ccccc1NC(=S)Nc1cccc2cnccc12	·	22.4µM*	-21.8%	?	?	25.1µM*
CSc1nc(N2CCOCC2)c2c(c1C#N)CC(C)(C)OC2	-8.9%	-1.4%	-9.6%	-1.3%	0.8%	-4.9%
COC(=O)C1(C(C)=O)CC2=CC[C@@H]3C(=O)N(c4ccccc4)C(=O)[C@@H]3[C@@H]2Cc2ccccc2[C@@H]1C[N+](=O)[O-] (stereo not given in full)	-8.8%	?	3.4%	13.5%	3.6%	-8.9%
Cc1onc(-c2ccccc2)c1C(=O)N1CCN(S(=O)(=O)c2ccc3c(c2)OCCO3)CC1	-8.1%	-8.7%	-12.6%	0.3%	-1.9%	3.16µM*
CCN=c1scc(-c2ccc3c(c2)NC(=O)CO3)n1N=C1CCCC1	15.8µM*	?	?	-0.9%	3.9%	?
CCCCC(=O)Nc1sc2c(c1C(N)=O)CCC2	-1.7%	-9.2%	-3.6%	-10.9%	2.7%	?
CC(=O)Nc1ccc(S(=O)(=O)NC2(C(F)(F)F)NC(=O)N(c3ccc(C)cc3)C2=O)cc1 (stereo not given)	·	-9.5%	-8.0%	·	-8.5%	·
O=C(NNC(=S)Nc1cccc2ccccc12)c1cccc(Br)c1	-19.8%	?	?	-27.1%	-0.4%	4.47µM*
COc1cc(/C=C2\SC(=S)N(NS(=O)(=O)c3ccccc3)C2=O)ccc1O	·	14.1µM*	-4.8%	2.7%	4.7%	·
CCCn1c(CNC(=O)c2ccc(F)cc2)nc2ccccc21	·	-10.8%	-20.0%	·	-19.0%	·
CCOc1cccc(C(=O)N(Cc2ccc(C)o2)C2CCS(=O)(=O)C2)c1 (stereo not given)	·	7.9%	-1.3%	·	-8.0%	·
Cc1ccc(NC(=O)Cn2c(=O)n(Cc3ccc4c(c3)OCO4)c(=O)c3ccc(C(=O)NC4CCCCC4)cc32)cc1	·	16.7%	-20.1%	·	?	·
COc1ccc(C2=CC3=C(Br)C(=O)C(C)(OC(=O)c4ccco4)C(=O)C3=CO2)cc1 (stereo not given)	-6.6%	15.8µM*	?	-1.3%	?	-10.3%
COc1ccc2[nH]cc(C(=O)CN3CCN(C4CCCCC4)CC3)c2c1	-9.6%	6.0%	1.5%	-3.9%	7.2%	25.1µM*
Cc1[nH]c2ccccc2c1/C=N/Nc1nc(Nc2ccc(F)cc2)nc(N2CCOCC2)n1	-8.0%	28.2µM*	31.6µM*[quencher]	-0.7%	?	-13.0%
Cc1cc(N/N=C/c2ccc([N+](=O)[O-])o2)nc2ccccc12	·	1.58µM*	?	-15.4%	1.1%	-1.7%
O=c1[nH]nc(SCc2ccccc2Cl)n1-c1ccc2c(c1)OCCO2	·	16.3%	1.5%	2.8%	5.6%	·
Cc1ccc(O)c(C2=Nc3ccccc3N=C(c3ccc([N+](=O)[O-])cc3)C2)c1	-14.1%	?	?	-2.4%	14.7%	8.3%
CC(C)NC(=S)Nc1c(N)[nH]c(=O)[nH]c1=O	·	-1.0%	6.5%	4.7%	1.7%	-0.9%
COc1cc2c(cc1OC)C(=O)N(C)CC2	-4.0%	-18.0%	-22.1%	3.5%	-8.1%	6.9%
SMILES	HPGD block	Tau fibril ThT	Tau fluor counter	KDM4E inh	Tau FP inhib	ALDH1A1 block
Cc1ccc(S(=O)(=O)N/N=C\c2ccc(Cl)c([N+](=O)[O-])c2)cc1	-14.8%	?	?	-11.4%	-1.9%	0.501µM*
O=C(Nc1cccc2ccccc12)c1ccc([N+](=O)[O-])s1	-5.2%	?	?	-3.5%	11.3%	-4.3%
O=C(/C=C/c1ccccc1)c1ccc2c(c1)OCO2	·	?	-7.5%	2.9%	13.6%	·
CC1C(=O)NN=C1C(=O)N/N=C\c1ccc(O)cc1O (stereo not given)	-9.1%	?	-11.7%	22.4µM*	5.3%	11.2%
O=C(CNC1CCCCC1)NN=C(c1ccccc1)c1ccccc1	·	4.3%	1.8%	4.3%	-1.4%	-4.6%
Cn1c(N)c(C(=O)NCc2ccccc2)sc1=S	?	-15.8%	-11.7%	-0.6%	-2.7%	20µM*
O=C(COc1ccccc1-c1ccccc1)NN=C1CCCC1	·	-3.7%	2.3%	60.8%	5.4%	11.2µM*
O=C1/C(=C/c2ccc(N3CCOCC3)o2)SC(=Nc2ccccc2)N1CCc1c[nH]c2ccccc12	-17.5%	14.1µM*	?	-3.7%	?	?
Cc1ccc(CNC(=O)c2nn(C)c(C)c2[N+](=O)[O-])cc1	-3.5%	-11.1%	-2.4%	4.0%	-6.7%	5.4%
COc1ccc(-n2nnc3c(=O)n(CC(=O)Nc4cc(C)on4)cnc32)cc1OC	·	-6.0%	-4.7%	?	-10.0%	-1.6%
O=C(Cn1nc(Cc2ccncc2)c2ccccc2c1=O)Nc1cccc(C(F)(F)F)c1	·	-5.5%	-26.6%	·	-7.9%	·
O=C(Nc1ccccc1)c1ccc2nc(-c3ccco3)c(-c3ccco3)nc2c1	5.01µM*	?	?	?	?	0.178µM*
COc1ccc(NC(C)=O)cc1NC(=O)c1ccc(C#N)cc1	·	-17.2%	-10.6%	0.2%	-1.4%	5.5%
O=S(=O)(NCC(c1ccco1)S(=O)(=O)c1cccs1)c1ccc(F)c(C(F)(F)F)c1 (stereo not given)	·	-7.3%	-19.2%	·	-3.1%	·
COC(=O)c1cccc(-n2nnnc2SCC(=O)Nc2nc3c(s2)CCCC3)c1	20µM*	?	?	1.3%	4.1%	?
CCCC1OC2CC3C4CCC5=CC(=O)C=CC5(C)C4C(O)CC3(C)[C@]2(C(=O)CO)O1 (stereo not given in full)	-8.3%	2.8%	5.5%	5.2%	10.0%	-3.1%
CCN(CC)C(=O)Cn1c(=O)nc(-c2ccccc2F)c2cc(Cl)ccc21	·	4.0%	3.8%	·	-0.4%	·
COc1ccc2[nH]c(=O)c(CN(Cc3nnnn3Cc3ccc(F)cc3)CC3CCCO3)cc2c1 (stereo not given)	-14.3%	-11.2%	-7.1%	?	7.3%	?
Oc1cc(O)cc(/C=C/c2ccc(O)c(O)c2)c1	?	7.08µM*	11.2µM*[quencher]	?	8.0%	?
